VP16 counter – inhibits Gal4-VP16 luciferase reporter, ROR gamma counter-screen. Drosophila S2 Gal4-VP16 UAS-luciferase, luminescence, 20 h. Potency, µM (series often up to 53.6 µM), without a hit: at the highest dose activity, negative = inhibition, hits mostly inhibitors. 310,000 tested, 3.5% active;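 also: Gal4-VP16 expression switched on by copper sulfate through the metallothionein promoter; nearly all actives have a fitted effect of over 50% in size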
ALDH1A1 block – inhibitors of human aldehyde dehydrogenase 1A1. P00352. Purified ALDH1A1, NADH fluorescence, propionaldehyde substrate. Potency, µM (series often up to 75.3 µM), without a hit: at the highest dose activity, negative = inhibition, usual class: inhibitors. 220,000 tested, 7.3% active. AID 1030; active = well fitted inhibition curve with a large enough effect, not every such curve was filed as active; inconclusive = small, poorly fitted or top-dose-only effect, or another doubt; inactive = no such curve, though single readings can be large or run the other way;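 also: plate controls were no enzyme wells and a reference inhibitor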
Sfp inh – blocks B. subtilis Sfp PPTase activity; Q9F4F7; Biochemical Sfp PPTase activity, qHTS; Potency, µM, inactives show largest response in the series, negative = inhibition, actives largely listed as inhibitors; 310,000 tested, 3.5% active;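 also: the enzyme is Sfp with the accession as filed and its product quenches rhodamine fluorescence; 0% = enzyme reaction without inhibitor and -100% = no enzyme wells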
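After 15 min at room temperature with compound, 15 nM Sfp received 5 uM rhodamine-CoA plus 12.5 uM BHQ-2-ybbR (50 mM Hepes pH 7.6, 10 mM MgCl2). Rate came from the fluorescence difference over 30 min, ex 525/em 598 nm.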
PLK1 PBD inh – blocks phosphopeptide binding to human PLK1 polo-box domain; P53350; 360,000 tested, 2.8% active; Plk1 PBD binding of FITC phosphopeptide, fluorescence polarization; Potency, µM, for the others: max response, negative = inhibition, most hits filed as inhibitors; also: series mostly up to about 57 µM; nearly all actives have a fitted effect of over 65% in size
Target sequence (P53350 whole entry, looked up, the tested form may be a part): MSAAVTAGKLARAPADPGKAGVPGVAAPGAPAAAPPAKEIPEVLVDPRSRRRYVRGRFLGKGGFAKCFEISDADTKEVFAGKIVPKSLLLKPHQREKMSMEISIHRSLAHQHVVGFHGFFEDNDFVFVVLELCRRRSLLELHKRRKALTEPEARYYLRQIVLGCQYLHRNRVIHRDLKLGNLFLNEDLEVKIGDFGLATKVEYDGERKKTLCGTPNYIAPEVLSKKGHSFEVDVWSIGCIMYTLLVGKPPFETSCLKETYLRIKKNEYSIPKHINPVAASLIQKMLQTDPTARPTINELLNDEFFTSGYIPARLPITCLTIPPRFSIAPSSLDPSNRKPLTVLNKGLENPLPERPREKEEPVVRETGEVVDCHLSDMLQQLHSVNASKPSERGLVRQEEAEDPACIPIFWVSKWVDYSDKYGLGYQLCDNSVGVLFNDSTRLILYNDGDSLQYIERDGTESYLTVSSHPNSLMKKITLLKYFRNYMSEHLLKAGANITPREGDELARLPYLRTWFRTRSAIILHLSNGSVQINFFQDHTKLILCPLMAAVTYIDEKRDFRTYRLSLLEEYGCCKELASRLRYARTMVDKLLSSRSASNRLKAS
RORg inh – inhibitors of mouse ROR gamma transcriptional activity. P51450. Drosophila S2 Gal4-RORgamma UAS-luciferase reporter, 20 h. Potency, µM (series often up to 53.6 µM), without a hit: top-dose activity change, negative = inhibition, usual class: inhibitors. 310,000 tested, 5.4% active. AID 2551; also: nearly all actives have a fitted effect of over 60% in size
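Drosophila S2 cells stably expressing Gal4-DBD/mouse RORγ fusion under metallothionein promoter plus UAS-luciferase; compound 1 h, then 700 uM CuSO4 induction for 20 h at ambient temperature; inhibition read as reduced luminescence.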
* hit, by the source's call; ? = inconclusive; . = no result given; [ ] = dose if it differs, or a comment. Hits are enriched below; roughly 12% of the tested compounds scored in any of these assays. Unless noted, calls follow the shape of the dose curve; as a rule, active = well fitted curve in the direction sought with a large enough effect; inconclusive = small, poorly fitted or top-dose-only effect, or another doubt; inactive = no such curve, though single readings can be large; an effect the other way counts as inactive or inconclusive. Unless noted, % is scaled to controls: 0 for no effect and ±100 for the full control effect; potency is read from the fitted curve at half-maximal effect.

SMILES | VP16 counter | ALDH1A1 block | Sfp inh | PLK1 PBD inh | RORg inh
O=C(O)CCCn1cc(NC(=O)c2cc(F)c(F)cc2Cl)cn1 | -16% | ? | -8% | 8.4µM* | -26%
Cc1nn(-c2ccccc2)c(Cl)c1C(=O)N1CCN(c2ncnc3c2cnn3-c2ccccc2)CC1 | ? | 14µM* | 9% | 3% | -29%
c1cncc(CNc2ncnc3sccc23)c1 | -12% | 11% | 21% | 4% | ?
Cc1cccc(-n2ncc3c(N(C)C4CCCCC4)ncnc32)c1 | 0.89µM* | . | -15% | -7% | ?
COc1ccc(C(=O)Nc2cc3c(cc2N2CCCCC2)n(C)c(=O)n3C)cc1OC | 8% | . | -1% | -9% | 3.5µM*
Cc1cccnc1Nc1nc(-c2ccccc2)cs1 | . | . | 50µM* | -12% | .
C/C(=N\NC(=S)Nc1c(C)cccc1C)c1cc2ccccc2o1 | 7.1µM* | ? | 4% | -3% | 1µM*
COc1ccc(S(=O)(=O)NCCSCc2cccs2)cc1 | 2% | 1µM* | 22% | -17% | 5%
O=c1oc2cc(Oc3ccc(C(F)(F)F)cc3[N+](=O)[O-])ccc2c2c1CCC2 | -2% | 16µM* | -3% | -18% | -12%
COc1ccccc1/C=C/C=N/NC(=O)c1ccc(=O)n(C)c1 | ? | ? | 14% | 30µM* | ?
CC(C)(C)C(=O)N1CCc2cc(-c3csc(N)n3)ccc21 | 10µM* | -2% | -25% | -21% | 13µM*
c1cc2c(cc1C(N1CCNCC1)N1CCNCC1)OCO2 | . | 7%[13.5 µM] | . | . | .
N#CCCN/N=C(\Cc1nc2ccccc2[nH]1)c1ccccc1 | 7% | ? | 1% | -13% | 26%
CCCNC(=O)C1(C)CCN(Cc2ccc(OC)c3ccccc23)C1 (configuration not stated) | . | . | . | -1% | .
O=C(O)[C@@H]1[C@@H]2C[C@@H]3[C@@H](OC(=O)[C@@H]31)[C@H]2Br | . | 8%[13.5 µM] | . | . | .
NS(=O)(=O)c1ccc(CCNS(=O)(=O)Cc2ccc(Cl)cc2)cc1 | -20% | . | 19% | -11% | 14%
O=C(N/N=C/c1ccc(O)cc1)c1cccc(C(F)(F)F)c1 | 3% | -2% | 6% | -19% | -4%[10 µM]
Cc1occc1-c1n[nH]c(=S)n1C | -7% | 4% | 5% | ? | ?
Cc1ccc(S(=O)(=O)ON2C(=O)c3cccc4cccc(c34)C2=O)cc1 | 7% | ? | -6% | -11% | ?
O=C(/C=C/c1ccco1)NC(=S)Nc1cccc([N+](=O)[O-])c1 | ? | 0% | 32µM* | -24% | ?
O=C1[C@H]2[C@H]3[C@H](O)[C@H](O)C/C(=N/OC[C@@H](O)COCc4ccco4)[C@H]3CC[C@@H]2C(=O)N1c1cccc(Oc2ccccc2)c1 | -15%[10 µM] | 8%[13.5 µM] | -14% | . | 11%[10 µM]
COCCNc1nc(Nc2ccc(C(=O)OC)cc2)c2sccc2n1 | . | . | . | -5% | .
CSCCC(NC(=O)c1ccc(Cl)c([N+](=O)[O-])c1)C(=O)N1CCN(C/C=C/c2ccccc2)CC1 (configuration not stated) | . | . | . | 2% | .
COc1cccc(CNCC(O)COc2ccc(C(=O)c3ccccc3)cc2)c1 (configuration not stated) | -27% | . | -24% | -1% | 12%
COc1ccc(-c2csc(NC(=S)NC(=O)c3ccco3)n2)cc1Br | ? | . | 1% | -11% | 7.9µM*
c1ccc2c(c1)[nH]c1c(N3CCC4(CC3)OCCO4)ncnc12 | ? | ? | -4% | 1% | 29%
NC(=S)N/N=C1\CC(n2nnnc2-c2ccccc2)C2COC1O2 (configuration not stated) | ? | . | -53% | ? | ?
CNC(=O)c1ccc(S(=O)(=O)c2ccc(Cl)cc2)c(NC(C)=O)c1 | 1% | . | 9% | 6% | 17%
